Inconclusive results are not listed. The source made the active and inactive calls. Unless noted, calls come from the whole dose curve; as a rule, active = well fitted curve in the direction sought with a large enough effect in the repeat runs; inconclusive = weak or mixed curves; inactive = no such curve, though single readings can be large; an effect the other way counts as inactive or inconclusive.
Assays:
[1] = qHTS assay to identify aromatase inhibitors - cell viability counter screen (AID 743084);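 note: cells stimulated with testosterone during compound exposure; nearly all actives have a fitted effect of over 55% in size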
[2] = molecular target: Aryl hydrocarbon receptor (Homo sapiens) (UniProt P35869); experiment: qHTS assay to identify small molecule that activate the aryl hydrocarbon receptor (AhR) signaling pathway (AID 743085);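 note: HG2L7.5c1 human HepG2 liver cells with stably integrated DRE-driven firefly reporter; series mostly up to about 70 µM; nearly all actives have a fitted effect of over 15% in size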
Sequence of Aryl hydrocarbon receptor (Homo sapiens) (P35869 whole entry, looked up): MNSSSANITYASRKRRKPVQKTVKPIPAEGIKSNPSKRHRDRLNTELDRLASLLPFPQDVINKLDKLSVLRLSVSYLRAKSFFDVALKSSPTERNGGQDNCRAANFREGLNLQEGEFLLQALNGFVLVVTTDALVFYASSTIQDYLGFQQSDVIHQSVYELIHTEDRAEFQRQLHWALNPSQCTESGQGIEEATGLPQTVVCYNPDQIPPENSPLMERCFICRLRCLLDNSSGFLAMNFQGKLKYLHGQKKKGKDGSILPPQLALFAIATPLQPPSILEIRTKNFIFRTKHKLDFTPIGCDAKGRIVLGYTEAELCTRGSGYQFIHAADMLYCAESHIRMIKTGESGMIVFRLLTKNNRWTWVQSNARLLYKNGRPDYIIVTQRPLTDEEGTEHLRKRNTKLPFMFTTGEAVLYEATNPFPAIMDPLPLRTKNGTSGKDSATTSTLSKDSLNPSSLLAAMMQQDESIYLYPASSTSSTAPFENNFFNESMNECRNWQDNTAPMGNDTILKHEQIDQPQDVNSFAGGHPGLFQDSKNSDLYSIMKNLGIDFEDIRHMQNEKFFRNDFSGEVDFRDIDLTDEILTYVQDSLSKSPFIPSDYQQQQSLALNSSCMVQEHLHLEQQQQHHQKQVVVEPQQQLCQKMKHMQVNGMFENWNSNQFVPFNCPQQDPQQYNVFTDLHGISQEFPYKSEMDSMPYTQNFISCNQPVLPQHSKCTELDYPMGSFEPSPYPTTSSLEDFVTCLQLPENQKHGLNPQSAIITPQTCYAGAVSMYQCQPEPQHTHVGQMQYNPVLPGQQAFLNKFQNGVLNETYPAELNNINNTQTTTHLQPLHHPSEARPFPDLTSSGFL
Outline: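 Measured in HG2L7.5c1 cells: CellTiter-Fluor signal (30 min incubation, 37C) for viability, then luciferase luminescence (30 min, room temperature). Compound contact time was 24 h at 37C, following a 5 h pre-incubation.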

[3] = qHTS assay to identify small molecule that activate the aryl hydrocarbon receptor (AhR) signaling pathway - cell viability counter screen (AID 743086);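 note: HepG2 liver cells carrying the AhR DRE luciferase reporter; series mostly up to about 70 µM; nearly all actives have a fitted effect of over 45% in size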
Outline: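 HepG2-AhR-luc (HG2L7.5c1) cells, 4000/well, treated 24 h at 37 C with compound; viability measured as CellTiter-Fluor fluorescence after 30 min in the same wells as the luciferase read.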

[4] = qHTS assay to identify small molecule antagonists of the peroxisome proliferator-activated receptor gamma (PPARg) signaling pathway - cell viability counter screen (AID 743194); note: nearly all actives have a fitted effect of over 55% in size
Outline: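 Cytotoxicity counter screen in PPARg-bla HEK293H cells, same wells as reporter assay. Compounds plus 50 nM rosiglitazone (final) for 17 h at 37 C, then viability read by CellTiter-Glo luminescence.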

[5] = qHTS assay for small molecule agonists of the antioxidant response element (ARE) signaling pathway - cell viability counter screen (AID 743203; calls by dose curve; note: nearly all actives have a fitted effect of over 55% in size)
Outline: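 Viability counter screen: CellTiter-Glo luminescence, read after 30 min at room temperature, in ARE-bla HepG2 wells. Compound exposure lasted 16 h at 37C/5% CO2, following a 5 h pre-incubation of the cells after plating.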

[6] = qHTS assay for small molecule activators of the heat shock response signaling pathway - cell viability counter screen (AID 743209); note: nearly all actives have a fitted effect of over 50% in size
Outline: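 Cytotoxicity counter screen run in the same wells as the heat-shock bla reporter assay: HeLa HSE-bla cells, 5 h compound exposure at 37 C, viability read by CellTiter-Glo luminescence.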

[7] = qHTS assay to identify small molecule agonists of the peroxisome proliferator-activated receptor delta (PPARd) signaling pathway - cell viability counter screen (AID 743211); note: nearly all actives have a fitted effect of over 55% in size
Outline: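 Following 5 h plating at 37 C and 5% CO2, PPARd UAS-bla HEK293H cells took up test compounds for 17 h. Viability was quantified by luminescence 30 min after CellTiter-Glo addition at room temperature.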

[8] = molecular target: Peroxisome proliferator-activated receptor delta (Homo sapiens) (UniProt Q03181); experiment: qHTS assay to identify small molecule agonists of the peroxisome proliferator-activated receptor delta (PPARd) signaling pathway (AID 743212; calls by dose curve)
Sequence of Peroxisome proliferator-activated receptor delta (Homo sapiens) (Q03181 whole entry, looked up): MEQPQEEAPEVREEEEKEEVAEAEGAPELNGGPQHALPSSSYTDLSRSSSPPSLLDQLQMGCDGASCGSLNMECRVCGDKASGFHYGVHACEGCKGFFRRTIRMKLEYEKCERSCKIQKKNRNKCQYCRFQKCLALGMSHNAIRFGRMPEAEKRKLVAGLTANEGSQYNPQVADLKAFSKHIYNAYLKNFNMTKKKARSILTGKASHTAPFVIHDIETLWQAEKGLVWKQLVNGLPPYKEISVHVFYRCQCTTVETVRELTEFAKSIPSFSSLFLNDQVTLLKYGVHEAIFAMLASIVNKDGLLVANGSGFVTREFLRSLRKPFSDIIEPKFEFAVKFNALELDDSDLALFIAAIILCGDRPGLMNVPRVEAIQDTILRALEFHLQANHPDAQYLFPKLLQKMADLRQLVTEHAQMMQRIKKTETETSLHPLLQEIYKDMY
Outline: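 Read-out: beta-lactamase FRET fluorescence after 2 h room-temperature incubation with LiveBLAzer B/G substrate. Cells were HEK293H carrying a UAS-bla reporter for PPARd, treated at 37 C with DMSO-dissolved compounds.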

[9] = qHTS assay to identify small molecule antagonists of the peroxisome proliferator-activated receptor delta (PPARd) signaling pathway - cell viability counter screen (AID 743213); note: nearly all actives have a fitted effect of over 50% in size
Outline: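 CellTiter-Glo was added to PPARd-bla HEK293H wells following 17 h compound treatment in the presence of 300 nM L165041. Luminescence was recorded after 30 min at room temperature.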

[10] = molecular target: Peroxisome proliferator-activated receptor delta (Homo sapiens) (UniProt Q03181); experiment: qHTS assay to identify small molecule antagonists of the peroxisome proliferator-activated receptor delta (PPARd) signaling pathway (AID 743215; active = well fitted inhibition curve with a large enough effect in the signal ratio in the repeat runs, not every such curve was filed as active; the % refers to the signal ratio;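 note: cells stimulated with agonist L165041 at 300 nM final during compound exposure; series mostly up to about 62 µM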)
Outline: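 Agonist L165041 (300 nM final) added with compound to PPARd-bla HEK293H UAS-bla reporter cells; 17 h incubation at 37 C. Read-out: LiveBLAzer FRET substrate, 2 h at room temperature, fluorescence intensity.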

[11] = qHTS assay to identify small molecule agonists of the farnesoid-X-receptor (FXR) signaling pathway - cell viability counter screen (AID 743218); note: nearly all actives have a fitted effect of over 45% in size
Outline: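 Viability counter screen in the same wells: CellTiter-Glo luminescence, 30 min room-temperature incubation, measured after the beta-lactamase read. Cells were GeneBLAzer FXR-UAS-bla HEK 293T, compound-treated 16 h at 37C.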

[12] = qHTS assay to identify small molecule antagonists of the farnesoid-X-receptor (FXR) signaling pathway - cell viability counter screen (AID 743221; active = well fitted cell-killing curve with a large enough effect in the repeat runs, not every such curve was filed as active; note: nearly all actives have a fitted effect of over 50% in size)
Outline: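 Compound effects on cell number were measured as CellTiter-Glo luminescence in HEK 293T cells expressing FXR-UAS-bla, after 16 h at 37 C with 50 uM CDCA (final).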

[13] = molecular target: Vitamin D3 receptor (Homo sapiens) (UniProt P11473); experiment: qHTS assay to identify small molecule agonists of the vitamin D receptor (VDR) signaling pathway (AID 743222; calls by dose curve)
Sequence of Vitamin D3 receptor (Homo sapiens) (P11473 whole entry, looked up): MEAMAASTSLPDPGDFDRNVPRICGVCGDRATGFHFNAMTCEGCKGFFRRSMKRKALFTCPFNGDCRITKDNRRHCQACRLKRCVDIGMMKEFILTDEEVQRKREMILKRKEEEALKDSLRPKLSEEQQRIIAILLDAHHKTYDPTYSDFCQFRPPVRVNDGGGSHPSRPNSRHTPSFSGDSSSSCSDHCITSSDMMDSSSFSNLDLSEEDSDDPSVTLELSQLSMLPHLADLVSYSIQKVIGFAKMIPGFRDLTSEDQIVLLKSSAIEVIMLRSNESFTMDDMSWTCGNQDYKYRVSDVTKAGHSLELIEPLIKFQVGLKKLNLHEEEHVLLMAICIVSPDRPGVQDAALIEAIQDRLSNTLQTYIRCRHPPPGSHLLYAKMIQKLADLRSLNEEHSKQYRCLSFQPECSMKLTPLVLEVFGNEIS
Outline: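 Agonist mode, beta-lactamase reporter: fluorescence from LiveBLAzer B/G FRET substrate (2 h, room temperature) read after 16 h compound treatment at 37 C of VDR-bla cells, which were pre-incubated 4 h after seeding.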

[14] = molecular target: Peroxisome proliferator-activated receptor gamma (Homo sapiens) (UniProt P37231); experiment: qHTS assay to identify small molecule agonists of the peroxisome proliferator-activated receptor gamma (PPARg) signaling pathway (AID 743094; active = well fitted activation curve with a large enough effect in the signal ratio in the repeat runs, not every such curve was filed as active; the % refers to the signal ratio)
Sequence of Peroxisome proliferator-activated receptor gamma (Homo sapiens) (P37231 whole entry, looked up): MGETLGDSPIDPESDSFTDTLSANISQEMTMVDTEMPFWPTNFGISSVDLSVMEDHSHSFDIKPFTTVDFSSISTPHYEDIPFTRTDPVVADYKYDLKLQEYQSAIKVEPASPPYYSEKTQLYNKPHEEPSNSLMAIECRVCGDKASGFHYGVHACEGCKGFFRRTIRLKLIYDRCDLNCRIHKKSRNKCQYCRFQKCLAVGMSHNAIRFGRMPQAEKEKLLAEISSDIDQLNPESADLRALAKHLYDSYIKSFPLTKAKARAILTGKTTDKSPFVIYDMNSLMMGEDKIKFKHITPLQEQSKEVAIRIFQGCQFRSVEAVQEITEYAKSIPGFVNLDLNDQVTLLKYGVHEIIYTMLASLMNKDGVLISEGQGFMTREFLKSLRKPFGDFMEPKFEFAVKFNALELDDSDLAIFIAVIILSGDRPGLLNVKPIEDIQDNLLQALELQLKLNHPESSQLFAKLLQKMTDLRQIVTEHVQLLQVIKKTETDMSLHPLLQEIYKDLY
Outline: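 Agonist activity was taken from a beta-lactamase reporter (FRET substrate, 1 h at room temperature) in HEK293H cells carrying a PPARg UAS-bla construct. Compounds in DMSO were incubated 17 h at 37C after a 5 h cell pre-incubation.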

[15] = qHTS assay for small molecule agonists of the antioxidant response element (ARE) signaling pathway (AID 743202; active = well fitted activation curve with a large enough effect in the signal ratio in the repeat runs, not every such curve was filed as active; the % refers to the signal ratio)
Outline: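 HepG2 ARE-bla reporter line, 2,000 cells/well; 5 h preincubation 37 C/5% CO2; compound (DMSO) 16 h 37 C; B/G FRET substrate 2 h RT; fluorescence intensity.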

[16] = molecular target: Bile acid receptor (Homo sapiens) (UniProt Q96RI1); experiment: qHTS assay to identify small molecule antagonists of the farnesoid-X-receptor (FXR) signaling pathway (AID 743217; active = well fitted inhibition curve with a large enough effect in the signal ratio in the repeat runs, not every such curve was filed as active; the % refers to the signal ratio)
Sequence of Bile acid receptor (Homo sapiens) (Q96RI1 whole entry, looked up): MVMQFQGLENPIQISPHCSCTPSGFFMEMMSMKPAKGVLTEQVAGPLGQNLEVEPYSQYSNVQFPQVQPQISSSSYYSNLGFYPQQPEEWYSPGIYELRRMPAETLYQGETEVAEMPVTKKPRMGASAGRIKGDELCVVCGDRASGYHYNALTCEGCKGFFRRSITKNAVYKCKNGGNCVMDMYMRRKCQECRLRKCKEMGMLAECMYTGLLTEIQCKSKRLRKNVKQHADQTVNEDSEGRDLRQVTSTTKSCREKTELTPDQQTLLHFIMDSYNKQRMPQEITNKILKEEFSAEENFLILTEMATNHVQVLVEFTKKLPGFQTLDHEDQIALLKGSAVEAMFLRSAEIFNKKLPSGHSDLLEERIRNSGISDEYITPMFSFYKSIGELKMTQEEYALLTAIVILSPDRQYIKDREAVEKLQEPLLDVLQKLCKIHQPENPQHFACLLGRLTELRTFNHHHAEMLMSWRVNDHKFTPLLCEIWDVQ
Outline: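 Antagonist mode: chenodeoxycholic acid at 50 uM final stimulates a UAS-driven beta-lactamase reporter in HEK 293T FXR-bla cells during 16 h, 37C compound exposure. Read-out is FRET substrate fluorescence after 2 h at room temperature.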

[17] = molecular target: Bile acid receptor (Homo sapiens) (UniProt Q96RI1); experiment: qHTS assay to identify small molecule agonists of the farnesoid-X-receptor (FXR) signaling pathway (AID 743220; active = well fitted activation curve with a large enough effect in the signal ratio in the repeat runs, not every such curve was filed as active; the % refers to the signal ratio)
Outline: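 FXR-UAS-bla HEK 293T cells carrying a UAS-driven beta-lactamase reporter were plated for 5 h at 37C/5% CO2, then exposed to DMSO-dissolved Tox21 10K compounds for 16 h at 37C. A LiveBLAzer B/G FRET substrate was loaded for 2 h at room temperature before fluorescence reading.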

[18] = qHTS assay for small molecule activators of the heat shock response signaling pathway (AID 743210; active = well fitted activation curve with a large enough effect in the signal ratio in the repeat runs, with a control signal flat, not every such curve was filed as active; the % refers to the signal ratio;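 note: HeLa cells with beta-lactamase reporter driven by heat shock elements; series mostly up to about 63 µM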)
Outline: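 Beta-lactamase reporter read-out: FRET substrate fluorescence after 2.5 h at RT, following 5 h compound treatment at 37 C of HeLa cells carrying HSE-driven bla reporter; quantitative HTS format.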

[19] = molecular target: Vitamin D3 receptor (Homo sapiens) (UniProt P11473); experiment: qHTS assay to identify small molecule antagonists of the vitamin D receptor (VDR) signaling pathway (AID 743223; active = well fitted inhibition curve with a large enough effect in the signal ratio in the repeat runs, not every such curve was filed as active; the % refers to the signal ratio)
Outline: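 Beta-lactamase activity in VDR-bla cells is measured by FRET substrate fluorescence (2 h, room temperature) after cells spend 16 h at 37C with test compound and 3 nM final 1alpha,25-dihydroxyvitamin D3.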

[20] = molecular target: Peroxisome proliferator-activated receptor gamma (Homo sapiens) (UniProt P37231); experiment: qHTS assay to identify small molecule antagonists of the peroxisome proliferator-activated receptor gamma (PPARg) signaling pathway (AID 743191; calls by dose curve; note: series mostly up to about 63 µM; nearly all actives have a fitted effect of over 30% in size)
Outline: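 GeneBLAzer PPARg UAS-bla HEK293H cells, 5 h post-plating, exposed to compounds 17 h at 37C. LiveBLAzer B/G FRET substrate added for 1 h at room temperature; beta-lactamase reporter read by fluorescence intensity.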
% is set by controls: 0 for no effect and ±100 for the full control effect.

CCCCCCCCCC[N+](C)(C)[O-]
inactive: Potency [1] | Potency [2] | Potency [3] | outcome [4] | outcome [5] | outcome [6] | outcome [7] | outcome [8] | outcome [9] | outcome [10] | outcome [11] | outcome [12] | outcome [13]

C[C@@H]1C[C@H]2[C@@H]3C[C@H](F)C4=CC(=O)C(Cl)=C[C@]4(C)[C@@]3(F)[C@@H](O)C[C@]2(C)[C@@]1(O)C(=O)CO
inactive: Potency [1] | Potency [2] | Potency [3] | Potency [14] | Potency [15] | outcome [5] | outcome [6] | outcome [7] | outcome [16] | outcome [11] | outcome [17] | outcome [12]

CC(=O)OCC(=O)[C@@]1(O)[C@H](C)C[C@H]2[C@@H]3CCC4=CC(=O)C=C[C@]4(C)[C@@]3(F)[C@@H](O)C[C@@]21C
inactive: Potency [1] | Potency [2] | Potency [3] | Potency [14] | Potency [15] | outcome [5] | outcome [6] | outcome [18] | outcome [7] | outcome [8] | outcome [9] | outcome [11] | outcome [12] | outcome [13]

CC[N+](CC)(CC)CCOc1cccc(OCC[N+](CC)(CC)CC)c1OCC[N+](CC)(CC)CC
inactive: Potency [1] | Potency [2] | Potency [3] | outcome [4] | Potency [15] | outcome [5] | outcome [6] | outcome [18] | outcome [7] | outcome [8] | outcome [9] | outcome [10] | outcome [11] | outcome [12]

NO
inactive: Potency [1] | Potency [2] | Potency [3] | outcome [4] | Potency [15] | outcome [5] | outcome [6] | outcome [18] | outcome [7] | outcome [9] | outcome [11] | outcome [12] | outcome [13] | outcome [19]

Cc1c(N)c(=O)n(-c2ccccc2)n1C
inactive: Potency [1] | Potency [2] | Potency [3] | outcome [5] | outcome [18] | outcome [7] | outcome [11] | outcome [12] | outcome [13]

CC1=NS(=O)(=O)c2cc(Cl)ccc2N1
inactive: Potency [1] | Potency [2] | Potency [14] | outcome [4] | Potency [15] | outcome [5] | outcome [6] | outcome [18] | outcome [7] | outcome [8] | outcome [9] | outcome [10] | outcome [11] | outcome [12]

CCCCOCCOC(=O)COc1cc(Cl)c(Cl)cc1Cl
inactive: Potency [1] | Potency [2] | Potency [3] | outcome [4] | Potency [15] | outcome [5] | outcome [6] | outcome [18] | outcome [8] | outcome [9] | outcome [10] | outcome [11] | outcome [12] | outcome [13] | outcome [19]

CCCCOC(=O)CCC(C)=O
inactive: Potency [1] | Potency [2] | Potency [3] | Potency [14] | Potency [15] | outcome [5] | outcome [6] | outcome [7] | outcome [11] | outcome [12] | outcome [13] | outcome [19]

C=CCCC(=O)O
inactive: Potency [1] | Potency [2] | Potency [14] | Potency [20] | outcome [4] | Potency [15] | outcome [5] | outcome [6] | outcome [18] | outcome [7] | outcome [8] | outcome [10] | outcome [11] | outcome [12] | outcome [13]

Nc1ccn([C@@H]2O[C@H](CO)[C@@H](O)[C@@H]2O)c(=O)n1
inactive: Potency [1] | Potency [2] | Potency [3] | outcome [4] | Potency [15] | outcome [5] | outcome [6] | outcome [18] | outcome [7] | outcome [9] | outcome [10] | outcome [11] | outcome [17] | outcome [12] | outcome [13] | outcome [19]

CCC(C)(CN(C)C)OC(=O)c1ccccc1 (stereo not given)
inactive: Potency [1] | Potency [2] | Potency [3] | Potency [15] | outcome [5] | outcome [6] | outcome [18] | outcome [7] | outcome [9] | outcome [12] | outcome [13]

CCCCCCC#CC(=O)OC
inactive: Potency [1] | Potency [2] | Potency [3] | Potency [14] | outcome [6] | outcome [18] | outcome [7] | outcome [8] | outcome [9] | outcome [10] | outcome [11] | outcome [12]

NC(N)=NCCN1CCCCCCC1
inactive: Potency [1] | Potency [2] | Potency [3] | activity change, negative = cytotoxicity [4] 6.29% [at 0.55 µM] | activation [15] 4.68% [at 0.756 µM] | viability change, negative = cytotoxic [5] -0.232% [at 0.756 µM] | activity change, negative = cytotoxicity [6] -20.4% [at 0.55 µM] | activation [18] -0.075% [at 0.55 µM] | activity change, negative = cytotoxicity [7] 8.58% [at 0.55 µM] | viability change, negative = cytotoxic [9] 2.8% [at 0.575 µM] | ratio activity, negative = inhibition [10] 5.69% [at 0.575 µM] | viability change, negative = cytotoxic [11] 2.57% [at 0.55 µM] | activity change, negative = cytotoxicity [12] -1.17% [at 0.55 µM]

CC(C)c1ccc2ncccc2c1
inactive: Potency [1] | Potency [2] | Potency [3] | outcome [4] | Potency [15] | outcome [5] | outcome [6] | outcome [18] | outcome [9] | outcome [10] | outcome [11] | outcome [17] | outcome [12]

CC(C)CC(C)(N)C#N (stereo not given)
inactive: Potency [1] | Potency [2] | Potency [14] | Potency [20] | outcome [4] | Potency [15] | outcome [5] | outcome [7] | outcome [8] | outcome [9] | outcome [10] | outcome [16] | outcome [17] | outcome [12] | outcome [13]

CCC(C(=O)NC(=O)NC(C)=O)c1ccccc1 (stereo not given)
inactive: Potency [1] | Potency [2] | Potency [14] | Potency [20] | outcome [4] | Potency [15] | outcome [5] | outcome [6] | outcome [7] | outcome [9] | outcome [11] | outcome [12]

CC(C)CCCO
inactive: Potency [1] | Potency [2] | Potency [14] | outcome [4] | Potency [15] | outcome [5] | outcome [6] | outcome [18] | outcome [7] | outcome [8] | outcome [10] | outcome [11] | outcome [17] | outcome [12] | outcome [13] | outcome [19]

Nc1ccn([C@@H]2O[C@H](CO)[C@@H](O)C2(F)F)c(=O)n1
inactive: Potency [1] | Potency [2] | Potency [3] | outcome [4] | outcome [5] | outcome [6] | outcome [7] | outcome [8] | outcome [9] | outcome [11] | outcome [17] | outcome [12] | outcome [13] | outcome [19]

C1CCC2=NCCCN2CC1
inactive: Potency [1] | Potency [2] | Potency [3] | outcome [5] | outcome [6] | outcome [18] | outcome [9] | outcome [11] | outcome [12] | outcome [13] | outcome [19]

— PubChem BioAssay (Tox21)
